High-throughput results from PubChem.
GLP1R ag – agonists of human GLP-1 receptor. P43220. actives 0.007% (n = 380,000). Potency, µM (series often up to 45.6 µM), inactives show at the highest dose activation, usual class: activators. HEK293 GLP-1R CRE-luciferase, luminescence, 4-6 h; cells express a hypersensitive GLP-1R form; also: potency is read from the fitted curve at half-maximal effect; % of control where 0% means no effect
Target sequence (P43220 whole entry, looked up): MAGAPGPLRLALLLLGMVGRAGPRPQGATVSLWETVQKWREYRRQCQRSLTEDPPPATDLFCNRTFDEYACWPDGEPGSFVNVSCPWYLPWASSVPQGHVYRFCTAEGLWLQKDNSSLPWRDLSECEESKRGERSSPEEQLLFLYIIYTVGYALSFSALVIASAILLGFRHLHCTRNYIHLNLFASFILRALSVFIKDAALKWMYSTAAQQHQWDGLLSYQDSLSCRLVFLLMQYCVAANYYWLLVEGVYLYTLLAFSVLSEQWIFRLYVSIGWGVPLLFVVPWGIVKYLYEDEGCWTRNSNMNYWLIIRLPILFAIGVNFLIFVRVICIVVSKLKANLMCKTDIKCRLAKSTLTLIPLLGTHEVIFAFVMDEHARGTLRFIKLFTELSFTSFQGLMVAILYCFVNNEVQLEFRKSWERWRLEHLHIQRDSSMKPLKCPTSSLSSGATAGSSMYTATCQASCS
GLP-1R inv ag – acts as inverse agonist at human GLP-1 receptor; P43220; HEK293 GLP-1R CRE-luciferase, luminescence, 24 h; GLP-1R form is constitutively active; Potency, µM (highest dose often 38.3 µM), without a hit: top-dose activity change, negative = inhibition, most hits filed as inhibitors; actives 1.6% (n = 410,000); AID 624417; also: potency is read from the fitted curve at half-maximal effect; % is scaled to controls: 0 for no effect and ±100 for the full control effect; nearly all actives have a fitted effect of over 55% in size
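Constitutively active GLP-1R drives a cAMP-responsive luciferase in stably transfected HEK293 cells; test compounds are added after overnight (12 h) attachment and left 24 hr, and signal loss in luminescence marks inhibition.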
HEK293 tox – cytotoxicity counter-screen for GLP-1 receptor inverse agonists; HEK293 cAMP-luciferase reporter cells, luminescence, 24 h; Potency, µM (doses to about 38.3 µM), for inactives: top-dose activity change, negative = inhibition, most hits filed as inhibitors; actives 0.13% (n = 410,000); AID 624418;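 also: loss of luciferase light is scored as toxicity; potency is read from the fitted curve at half-maximal effect; % is scaled to controls: 0 for no effect and ±100 for the full control effect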
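Luminescence readout: signal drop marks cytotoxicity. Plated cells grew 12 h at 37 °C, 5% CO2, received 23 nL compound for 24 h, then got luciferase reagent, read after 12 min at RT.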
LDHA block – LDHA (human) enzyme inhibition; P00338; purified LDHA, NADH/diaphorase-resazurin fluorescence; hits give low values; activity change, % (values are at about 110 or 230 µM); actives 0.15% (n = 480,000); in the data active = activity change below about -30%; inconclusive = mostly about -25% to -30%;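 also: plate controls were DMSO wells for no effect and wells without enzyme for full effect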
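Human LDH5 (2 nM) was incubated with 0.06 mM NADH and 0.2 mM pyruvate for 5 min at room temperature in Tris pH 7.4. Remaining NADH was coupled through diaphorase/resazurin, and resorufin fluorescence was read at 0 and 20 min.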
ClpP mod – qHTS Assay for Activators of ClpP; purified B. subtilis ClpP, FRET peptide cleavage, 20 min; Potency, µM (series often up to 57.5 µM), without a hit: at the top dose activity change, negative = active; actives 1.9% (n = 340,000); active = well fitted falling curve with a large enough effect; inconclusive = small, poorly fitted or top-dose-only effect; inactive = no such curve, though single readings can be large or run the other way; also: potency is read from the fitted curve at half-maximal effect; the source files actives as falling curves though it sought activators and does not explain the sign; nearly all actives have a fitted effect of over 65% in size
Target sequence (P80244 whole entry, looked up): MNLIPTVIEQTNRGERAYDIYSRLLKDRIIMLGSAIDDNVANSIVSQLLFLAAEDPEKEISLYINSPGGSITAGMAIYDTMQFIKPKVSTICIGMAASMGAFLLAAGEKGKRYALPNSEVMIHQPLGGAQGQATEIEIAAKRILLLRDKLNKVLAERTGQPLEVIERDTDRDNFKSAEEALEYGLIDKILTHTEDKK
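ClpP 10 microg/mL final, pH 8 Tris/KCl buffer with BSA, glycerol, Tween-20; compound pinned in; FRET-FV substrate; RT 20 min; Ex320/Em430; ΔFRET vs ADEP 5.8 microM, DMSO, no enzyme.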
p53 reactivator – re-activators of mutant p53 | H1299 p53-A138V BP100-luciferase reporter, luminescence, 24 h | Potency, µM (doses to about 92.2 µM), for the others: top-dose activity change, positive = activation, usual class: activators | actives 0.063% (n = 320,000) | AID 504706; also: potency is read from the fitted curve at half-maximal effect; % of control where 0% means no effect; nearly all actives have a fitted effect of over 45% in size
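p53-null H1299 cells stably carrying temperature-sensitive p53-A138V and a BP100-luciferase reporter were pinned with compounds (4-point, 1:5 series) and held 24 hrs at 37 deg C. Luminescence was read 10 min after detection reagent.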
Active calls of the source: *; [ ] = another dose, or the depositor's remark. Hits are enriched below; roughly 2.9% of the tested compounds scored in any of these assays. Unless noted, calls follow the shape of the dose curve; as a rule, active = well fitted curve in the direction sought with a large enough effect; inconclusive = small, poorly fitted or top-dose-only effect, or another doubt; inactive = no such curve, though single readings can be large; an effect the other way counts as inactive or inconclusive.

`Cc1ccc(CSc2nnc(-c3ccc4c(c3)OCO4)o2)cc1` gave GLP1R ag 4%, GLP-1R inv ag 11%, HEK293 tox -7%, LDHA block 0, ClpP mod 35% and p53 reactivator 4%.
For Cc1nnc2c(Oc3ccccc3)nc3ccccc3n12 the results were GLP1R ag -3%, GLP-1R inv ag 20%, HEK293 tox 54%, LDHA block -6, ClpP mod -3% and p53 reactivator 4%.
COc1ccc(-c2nc(C#N)c(NCCc3ccccc3)o2)cc1OC was read as GLP1R ag -23%, GLP-1R inv ag 73%, HEK293 tox -9%, LDHA block 0, ClpP mod 6.3µM* and p53 reactivator inconclusive.
`Brc1c(-c2ccccc2)nc2n1Cc1ccccc1-2` gave GLP1R ag 4%, GLP-1R inv ag inconclusive, HEK293 tox 11%, LDHA block 4, ClpP mod 1% and p53 reactivator inconclusive.
For O=C(c1ccc(S(=O)(=O)N2CCCCCC2)cc1)N1CCC(CN2C(=O)c3cccc4cccc(c34)C2=O)CC1 the results were GLP1R ag -2%, GLP-1R inv ag inconclusive, HEK293 tox -15%, LDHA block -8, ClpP mod 28µM* and p53 reactivator 4%.
For Cc1cc2nc(C3CCN(CC4COc5ccccc5O4)CC3)[nH]c2cc1C (centres undefined) the results were GLP1R ag -5%, GLP-1R inv ag 10µM*, HEK293 tox -23%, LDHA block -6, ClpP mod 0% and p53 reactivator -4%.
`CCc1cccc2c(SC(C)C(=O)NCC3CCCO3)nc(-c3ccccc3)nc12` (centres undefined) gave GLP1R ag 0%, GLP-1R inv ag 5%, HEK293 tox 5%, LDHA block -6, ClpP mod 1% and p53 reactivator -2%.
For CC(=O)N/N=C/c1ccc([N+](=O)[O-])o1 the results were GLP1R ag -5%.
For O=C(Cc1ccccc1Cl)Nc1ccc(S(=O)(=O)N2CCOCC2)cc1 the results were GLP1R ag 8%, GLP-1R inv ag -17%, HEK293 tox -4%, LDHA block 4, ClpP mod 1% and p53 reactivator 2%.
For COc1ccc(CNC(=O)c2cc3c(=O)n(Cc4ccc(OC)cc4)ccc3nc2C)cc1 the results were GLP-1R inv ag inconclusive, HEK293 tox 3%, LDHA block -10 and ClpP mod 108%.
For O=C(NCc1ccccn1)c1cc(-c2ccc(-c3ccccc3)cc2)nc2ccccc12 the results were GLP1R ag 3%, GLP-1R inv ag 2µM*, HEK293 tox -8%, LDHA block -13, ClpP mod 4% and p53 reactivator inconclusive.
`Cc1cc(C)cc(Nc2nc3ccccc3nc2NS(=O)(=O)c2cccs2)c1` gave LDHA block -4.
COC(=O)c1ccccc1-c1c2ccc(=N)cc-2oc2cc(N)ccc12 was read as GLP1R ag -1%, GLP-1R inv ag -26%, HEK293 tox inactive, LDHA block -58* and p53 reactivator 1%.
`CCN(CC)S(=O)(=O)c1ccc(OC)c(NC(=O)c2ccc(N3CCCC3=O)cc2)c1` gave GLP1R ag 0%, GLP-1R inv ag 13%, HEK293 tox -35%, LDHA block -4, ClpP mod 1% and p53 reactivator 1%.
Screening NCC(=O)Nc1ccc(Br)cc1 returned GLP1R ag -5%, GLP-1R inv ag -14%, HEK293 tox -9%, LDHA block -9 and p53 reactivator 5%.
COc1ccc(CCn2c(O)cc3nn(-c4nc5ccccc5s4)c(=O)c-3c2C)cc1 was read as GLP1R ag 0%, GLP-1R inv ag 11%, HEK293 tox -6%, LDHA block 10 and p53 reactivator 3%.
`CC(Sc1nc(-c2ccccc2)c(-c2ccccc2)[nH]1)C(=O)NCC1CCCO1` (centres undefined) gave GLP1R ag 2%, GLP-1R inv ag -15%, HEK293 tox -10%, LDHA block 0 and ClpP mod 28µM*.
Screening COc1ccc(/C=C/C(=O)NCc2ccccn2)cc1 returned GLP1R ag 0%, GLP-1R inv ag 25%, HEK293 tox 1%, LDHA block 0, ClpP mod 25µM* and p53 reactivator 5%.
Screening CC1(C(=O)Nc2ccccc2Cc2ccccc2)CCN1CCc1ccccc1 (centres undefined) returned GLP1R ag -3%, GLP-1R inv ag 13µM*, HEK293 tox 6%, LDHA block 3 and ClpP mod 1%.
Screening CCOC(=O)c1sc(Nc2nc3cc4c(cc3s2)OCO4)cc1C returned GLP1R ag -2%, GLP-1R inv ag inconclusive, HEK293 tox 4%, LDHA block -8, ClpP mod 28µM* and p53 reactivator inconclusive.
Screening CN(C)CCCN(C(=O)c1ccco1)c1nc2ccc(Br)cc2s1 returned GLP1R ag 8%, GLP-1R inv ag 3.2µM*, HEK293 tox inconclusive, LDHA block -2 and p53 reactivator 14%.
O=c1[nH]cnc2sc(-c3ccccc3)cc12 was read as GLP1R ag 8%, GLP-1R inv ag 0%, HEK293 tox 18%, LDHA block -6, ClpP mod 32µM* and p53 reactivator 22%.
Screening Clc1cccc(-c2nc3ccccn3c2Nc2ccc3c(c2)OCCO3)c1 returned GLP-1R inv ag 6.3µM*, HEK293 tox -6%, LDHA block 8 and ClpP mod 4%.
For CCC(Oc1ccc(F)cc1)C(=O)Nc1nc(-c2ccc(F)cc2)ns1 (centres undefined) the results were GLP-1R inv ag 10µM*, HEK293 tox -24%, LDHA block 0 and ClpP mod 0%.
For COc1cccc(N2C(=O)c3cc4occc4n3CC2(C)C(=O)NC2CCCCCC2)c1 (centres undefined) the results were LDHA block 6.
